The values below are quoted from earlier work in PubChem BioAssay AID977611.

In all, about 3,900 compounds went through this assay and about 3,900 (100%) were called active. The limit is not given here; nearly all actives have Kd up to about 4200 µM. So high a share suggests a set chosen from earlier hits. The list shows a part of the results. Numbered stars: 1 amine (or outer) side, 2 acyl side, 3 side chain; on linkers, the order of the positions; unused ones are H or OH. Bridge positions count the residues as written; N and C are the ends. Where a SMILES comes first, the peptide text is derived from it. Non-standard residues stand in square brackets, D forms with d. Square brackets hold non-standard residues; d marks the D form. Residues, ends and D or L forms follow the SMILES beside them. Peptide text beside a SMILES is read from it. [ ]: non-standard residue; d: D form. Thr(P(OH)3+) = C[C@@H](O[P+](O)(O)O)[C@H](N)C(=O)O; Orn(CH(NH2)2) = NC(N)NCCC[C@H](N)C(=O)O; Cha = N[C@@H](CC1CCCCC1)C(=O)O; Orn = NCCC[C@H](N)C(=O)O; X1 = O=C(C[*:1])[*:2]

A short description of the data set: PubChem AID 977611. The following applies: PDB protein-ligand complexes, literature Kd.

As usually defined, the Kd is a measure of binding affinity in units of concentration. Consider `CC[C@H](C)[C@H](NC(=O)[C@H](CC(=O)O)NC(=O)[C@H](Cc1ccc(O)cc1)NC(=O)[C@H](C)NC(=O)[C@H](C)NC(=O)CN)C(=O)N[C@@H](CO[P+](O)(O)O)C(=O)N[C@@H](CCC(N)=O)C(=O)N[C@H](C(=O)N[C@@H](Cc1ccccc1)C(=O)N1CCC[C@H]1C(=O)N[C@@H](Cc1ccccc1)C(=O)N[C@@H](C)C(=O)N[C@@H](C)C(=O)O)C(C)C`, for which the Kd (protein: Breast cancer type 1 susceptibility protein, PDB entry 1t2v) is 0.4 µM (active).
Consider `CSCC[C@H](NC(=O)[C@H](CCCCN)NC(=O)[C@@H](N)CCCCN)C(=O)N[C@H](C(=O)N[C@@H](Cc1ccccc1)C(=O)N[C@@H](CCC(N)=O)C(=O)N[C@H](C(=O)N1CCC[C@H]1C(=O)N[C@H](C(=O)N[C@@H](CC(=O)O)C(=O)N1CCC[C@H]1C(=O)N[C@@H](CC(C)C)C(=O)N[C@@H](CCC(=O)O)C(=O)O)[C@@H](C)O)[C@@H](C)O[P+](O)(O)O)[C@@H](C)O` (H-KKMTFQ[Thr(P(OH)3+)]PTDPLE-OH), for which the Kd (protein: FHA1 Domain of Rad53, PDB entry 1k3n) is 10.2 µM (active).
Take H-SVPIQCTDKTDKQEALFK-OH: the Kd (protein: human tumor necrosis factor receptor(TRAF3), PDB entry 1l0a) was 23.9 µM (active).
As to H-SAVLQKKITDYFHPKK-OH, the Kd (protein: human proliferating cell nuclear antigen(PCNA), PDB entry 1vyj) is 0.1 µM (active).
Take `CCCCCCCCNc1cc(-c2ccc(OC)cc2)nc(N)n1`: the Kd (protein: Acetylcholine-binding protein AChBP, PDB entry 4qaa) is 0.36 µM (active).
For the molecule `O=c1ccn([C@@H]2O[C@H](CO[P+](O)(O)O)[C@@H](O)[C@H]2O)c(=O)[nH]1`, where the note is “protein: Orotidine 5'-phosphate decarboxylase, PDB entry 3w07”, the Kd was 420 µM (active).
`C[C@H]1O[C@@H](n2ccc(=O)[nH]c2=O)[C@H](O)[C@@H]1O`: the Kd (protein: GLUCOSYL-3-PHOSPHOGLYCERATE SYNTHASE (GpgS), PDB entry 4de7) was 16 µM (active).
For `O=c1ccn([C@H]2C[C@H](O)[C@@H](CO[P+](O)(O)N[P+](O)(O)O[P+](O)(O)O)O2)c(=O)[nH]1`, the Kd (protein: DUTPase, PDB entry 4gv8) is 0.32 µM (active).
With `O=c1ccn([C@@H]2O[C@H](CO[P+](O)(O)N[P+](O)(O)O[P+](O)(O)O)[C@@H](O)[C@H]2O)c(=O)[nH]1`, the Kd (protein: Poly(A) RNA polymerase protein cid1, PDB entry 4nkt) is 1.08 µM (active).
On to `O=[N+]([O-])c1ccc2c(ccn2[C@H]2C[C@H](O)[C@@H](CO[P+](O)(O)O[P+](O)(O)O[P+](O)(O)O)O2)c1`, for which the Kd (protein: Ribonucleoside-diphosphate reductase large chain 1, PDB entry 3rsr) is 44 µM (active).
In the case of H-TKIDWNKIA-OH, the Kd (protein: Protein S100-B, PDB entry 3iqq) is 2.9 µM (active).
In the case of H-KIIDTGGGFIL-OH, the Kd (protein: DNA excision repair protein ERCC-1, PDB entry 2jnw) was 0.78 µM (active).
Take H-EDDDIKQLAAWAT-OH: the Kd (protein: Programmed cell death 6-interacting protein, PDB entry 3c3r) was 41 µM (active).
Turning to `CC[C@H](C)[C@H](NC(=O)[C@H](Cc1ccc(O)cc1)NC(=O)[C@H](Cc1c[nH]c2ccccc12)NC(=O)[C@H](CC(C)C)NC(=O)[C@H](Cc1c[nH]c2ccccc12)NC(=O)[C@H](CC(N)=O)NC(=O)[C@@H](NC(=O)[C@@H](NC(=O)[C@H](CC(=O)O)NC(=O)[C@H](Cc1ccccc1)NC(=O)[C@H](Cc1c[nH]c2ccccc12)NC(=O)[C@@H](N)CC(N)=O)[C@@H](C)CC)[C@@H](C)O)C(=O)N[C@@H](CCCCN)C(=O)N[C@@H](CCCCN)C(=O)N[C@@H](CCCCN)C(=O)N[C@@H](CCCCN)C(=O)O`, the Kd (protein: human fab 4e10, PDB entry 2fx7) is 0.02 µM (active).
Regarding `CC[C@H](C)[C@H](NC(=O)[C@H](Cc1ccccc1)NC(=O)[C@H](C)N)C(=O)N[C@H](C(=O)N[C@@H](Cc1c[nH]c2ccccc12)C(=O)N[C@@H](CC(C)C)C(=O)N[C@@H](C)C(=O)N[C@@H](CCCNC(N)N)C(=O)N[C@@H](CCCNC(N)N)C(=O)N[C@@H](CC(C)C)C(=O)N[C@@H](CCCCN)C(=O)N[C@@H](CCCCN)C(=O)NCC(=O)N[C@@H](CCCCN)C(=O)N[C@@H](CCCCN)C(=O)O)[C@@H](C)CC` (H-AFIIWLA[Orn(CH(NH2)2)][Orn(CH(NH2)2)]LKKGKK-OH), the Kd (protein: Calmodulin, PDB entry 2lgf) is 2.7 µM (active).
Regarding `CC[C@H](C)[C@H](NC(=O)[C@H](Cc1c[nH]c2ccccc12)NC(=O)[C@H](CC(=O)O)NC(=O)[C@H](CCC(=O)O)NC(=O)[C@H](CC(C)C)NC(=O)[C@@H](N)Cc1ccc(O)cc1)C(=O)N[C@@H](CCCCN)C(=O)N[C@@H](Cc1ccc(O)cc1)C(=O)N[C@@H](CC(N)=O)C(=O)N[C@@H](CC(N)=O)C(=O)N[C@H](C=O)CCC(N)=O` (H-YLEDWIKYNNQ-aldehyde), the Kd (protein: FAB F22-4, PDB entry 3ggw) is 2.9 µM (active).
For H-DEEALKQLAEWVS-OH, the Kd (protein: Programmed cell death 6-interacting protein, PDB entry 3c3o) was 44 µM (active).
Turning to `CC(C)C[C@H](NC(=O)[C@H](Cc1ccc(O)cc1)NC(=O)[C@@H](CCCCN)NC(=O)[C@@H](CO)NC(=O)[C@H](Cc1ccccc1)NC(=O)[C@H](CC1CCCCC1)NC(=O)[C@H](CC(=O)O)NC(=O)[C@H](CO)NC(=O)[C@@H](N)CCCCN)C(=O)N[C@@H](Cc1c[nH]c2ccccc12)C(=O)N[C@@H](CO)C(=O)N[C@@H](CO)C(=O)N[C@@H](CCCCN)C(=O)O` (H-KSD[Cha]F[dS][dK]YLWSSK-OH), where the note is “protein: human Urokinase plasminogen activator surface receptor(uPAR/CD87), PDB entry 1ywh”, the Kd was 0.0164 µM (active).
Consider `CC[C@H](C)[C@H](NC(=O)[C@H](CC(=O)O)NC(=O)[C@H](Cc1ccccc1)NC(=O)[C@H](CCCNC(N)N)NC(=O)[C@H](CC(C)C)NC(=O)[C@H](CCCCN)NC(=O)[C@@H](N)CCCCN)C(=O)O` (H-KKL[Orn(CH(NH2)2)]FDI-OH), for which, where the note is “protein: Serine/threonine-protein phosphatase PP1-alpha catalytic subunit, PDB entry 3n5u”, the Kd was 1.2 µM (active).
Take `CC[C@H](C)[C@H](NC(=O)[C@H](CCC(=O)O)NC(=O)[C@H](CC(N)=O)NC(=O)[C@H](CCC(=O)O)NC(=O)[C@@H](NC(=O)[C@H](Cc1c[nH]c2ccccc12)NC(=O)CNC(=O)[C@H](CO)NC(=O)[C@H](CCC(=O)O)NC(=O)[C@H](CCCCN)NC(=O)[C@H](CO)NC(=O)[C@H](CCCNC(N)N)NC(=O)CN)C(C)C)C(=O)N[C@@H](Cc1ccc(O)cc1)C(=O)N[C@@H](Cc1ccc(O)cc1)C(=O)O` (H-G[Orn(CH(NH2)2)]SKESGWVENEIYY-OH): for the setting “protein: Talin-1, PDB entry 2k00”, the Kd is 24 µM (active).
As for `CC(C)C[C@H](NC(=O)[C@@H](NC(=O)CNC(=O)[C@H](Cc1ccc(O)cc1)NC(=O)[C@@H](NC(=O)CNC(=O)[C@@H](NC(=O)[C@H](CCCNC(N)N)NC(=O)[C@H](CCCNC(N)N)NC(=O)[C@H](C)N)[C@@H](C)O)[C@@H](C)O)C(C)C)C(=O)N[C@@H](C)C(=O)N[C@@H](C)C(=O)N[C@@H](Cc1c[nH]c2ccccc12)C(=O)N[C@@H](C)C(=O)N[C@@H](C)C(=O)N[C@@H](C)C(=O)O` (H-A[Orn(CH(NH2)2)][Orn(CH(NH2)2)]TGTYGVLAAWAAA-OH), where the note is “protein: mouse radixin FERM domain, PDB entry 1j19”, the Kd was 0.0164 µM (active).
With `CC[C@H](C)[C@@H]1NC(=O)[C@@H](NC(=O)[C@H](Cc2ccccc2)NC(=O)[C@H](Cc2c[nH]c3ccccc23)NC(=O)[C@@H](N)CC(N)=O)CSCC(=O)NCCC[C@@H](C(=O)N[C@@H](Cc2c[nH]c3ccccc23)C(=O)N[C@@H](CC(C)C)C(=O)N[C@@H](Cc2c[nH]c3ccccc23)C(=O)N[C@@H](CCCCN)C(=O)N[C@@H](CCCCN)C(=O)N[C@@H](CCCCN)C(=O)N[C@@H](CCCCN)C(=O)O)NC(=O)[C@H]([C@@H](C)O)NC1=O` (H-NWFCIT[Orn]WLWKKKK-OH; linker 4-7 via X1), the Kd (protein: human fab 4e10, PDB entry 2fx9) was 0.017 µM (active).
